Bioassay records deposited in PubChem by SRMLSC.
DPM-DC inhibit – inhibitors of Streptococcus pneumoniae diphosphomevalonate decarboxylase; purified DPM-DC, PK/LDH coupled NADH fluorescence; calls only at 10 µM; 65,000 compounds, 0.49% hits;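 active = the 320 compounds with the highest percent inhibition in the single-dose primary screen, excluding strongly autofluorescent ones, cut at about 32% in these data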;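 note: kinetic rate of NADH fluorescence loss reporting ADP formed by the decarboxylase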
Spn PMK inh – blocks S. pneumoniae phosphomevalonate kinase | purified PMK, PK/LDH-coupled NADH absorbance 340 nm | inhibition, % at 10 µM | 65,000 compounds, 0.49% hits | AID 539;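 active = top-ranked compounds by inhibition in the single 10 µM screen, taking a fixed number of the strongest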
A340 absorber – compounds absorbing at 340 nm | compound absorbance at 340 nm, fold over control | AID 708 | 65,000 tested, under 10 active | fold change at 10 µM;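 active = at 10 µM dose, initial 340 nm absorbance at least 2 fold that of control wells; inactive = change under 2 fold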;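 note: initial absorbance extrapolated from kinetic A340 decline of NADH oxidation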
Autofluor 339 – intrinsic fluorescence of library compounds, ex339/em460 – biochemical, MLSMR library, data from DPM-DC assay, artefact control, profiling panel; compound autofluorescence, ex339/em460 nm, NADH buffer; hits give high values; 1 = no-compound wells, NADH background; fluorescence fold increase at 10 µM; 65,000 compounds, 5.5% hits;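 active = at 10 µM, mean starting fluorescence two-fold or more over control wells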;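 note: signal is the first read of a kinetic run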
MK inhibit – inhibitors of Streptococcus pneumoniae mevalonate kinase. purified MK, PK/LDH-coupled NADH absorbance 340 nm. 65,000 compounds, 0.48% hits. inhibition, % at 10 µM;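 active = ranked among the strongest by inhibition in the single 10 µM screen, a fixed top-ranked set picked for dose follow-up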
NADH coupling – blocks coupling enzymes of NAD/NADH assays. coupled PK/LDH NADH assays, four targets. IC50, µM (top dose mostly 10 µM). 65,000 compounds, 0.02% hits;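 active = single-dose screening hits from any of four coupled enzyme assays that gave an IC50 when retested across doses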;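 note: the DPM-DC format reads NADH fluorescence rather than 340 nm absorbance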
A number is an active result; – = inactive; · = no result shown; + = active, no number; [ ] = remark or other dose. In the library only some 6.8% were active in any assay of this set; here they are far more common.

SMILES | DPM-DC inhibit | Spn PMK inh | A340 absorber | Autofluor 339 | MK inhibit | NADH coupling
CCN1CCN(Cc2c(O)ccc3c(=O)c(-c4ccccc4OC)coc23)CC1 | · | – | – | 5 | – | –
CCc1cc(=O)oc2cc(C)cc(O)c12 | – | – | – | – | – | –
CCn1c(/C=N/n2cnnc2)nc2ccccc21 | · | – | – | 2.1 | – | –
COc1ccc(CN2C(=O)c3cccnc3C2Nc2cc(Cl)ccc2OC)cc1 (centres undefined) | – | – | – | – | 83.0 | –
COc1ccc2[nH]c(C)c(CN3CCCC(C)C3)c(=O)c2c1 (centres undefined) | – | – | – | 2.1 | – | –
CCN(CC)S(=O)(=O)c1cccc2cc(C(=O)O)c(O)cc12 | – | – | – | 2.1 | – | –
CC(=O)Nc1ccc(NC(=O)CN(C)CCC#N)cc1 | – | – | – | – | – | –
CC1CCN(C(=O)CSc2nc(N)c3c4c(sc3n2)CN(C)CC4)CC1 | · | – | – | 2.1 | – | –
CCCCNC(=O)C1CCCN1C(=O)Nc1cccc(OC)c1 (centres undefined) | – | – | – | – | – | –
COC(=O)Cn1c(=NC(=O)CSC(C)=O)sc2ccccc21 | + | – | – | – | – | –
O=C(Nc1ccc(F)cc1)N(CCCN1CCOCC1)Cc1cc2cc3c(cc2[nH]c1=O)OCCO3 | · | – | – | 3.17 | – | –
Cc1ccc(-c2cn3c(=S)[nH]nc3s2)cc1 | – | – | – | – | 99.0 | –
CSC1=NC(NCCCO)c2c(sc3c2CC(C)(C)OC3)N1 (centres undefined) | – | – | – | 2.9 | – | –
Cc1cccn2c(=O)c3cc(C(=O)NC4CCCCC4)c(=N)n(CCN4CCOCC4)c3nc12 | – | – | – | – | – | –
CCS(=O)(=O)N1CCC(C(=O)NCc2ccco2)CC1 | – | 26 | – | – | – | –
O=C(c1ccco1)N1CCN(C(=O)c2cc3c(s2)-c2ccccc2OC3)CC1 | · | – | – | 2.4 | – | –
O=C(C1COc2ccccc2O1)N1CCc2ccccc21 (centres undefined) | – | – | – | – | – | –
CCOC(=O)N1CCC(NC(=O)c2cc(C(=O)NC3CCCC3)ccc2CO)CC1 | – | – | – | – | – | –
COc1ccc2[nH]c(=O)c(CN(C)C(=O)c3ccncc3)cc2c1 | – | – | – | 2 | – | –
Cc1cc(=O)[nH]c(/N=C(\N)Nc2cccc3ccccc23)n1 | + | – | – | – | – | –
COc1ccccc1-n1c(CNC(=O)COc2ccccc2)n[nH]c1=S | – | – | – | – | – | –
Cc1nc2ccc(NC(=O)N3CCSCC3)cc2nc1C | · | – | – | – | – | –
O=C(NCc1ccccc1)N(Cc1nc2ccccc2c(=O)[nH]1)C1CCCC1 | · | – | – | 3.8 | – | –
O=C(Nc1ccc2oc(-c3ccccc3)nc2c1)c1ccc2c(c1)OCCO2 | – | – | – | 3.19 | – | –
N#Cc1sc2nc3c(c(-c4ccco4)c2c1N)CCCC3 | – | – | – | – | – | –
SMILES | DPM-DC inhibit | Spn PMK inh | A340 absorber | Autofluor 339 | MK inhibit | NADH coupling
N#Cc1nc(-c2ccc(OCc3ccc(Cl)cc3)cc2)oc1NCCCn1ccnc1 | – | – | – | – | – | –
Cc1cc(C)c(S(=O)(=O)NCc2cn3c(C)csc3n2)c(C)c1 | – | – | – | – | – | –
Cc1cc(N2CCN(c3nc(N4CCOCC4)nc4ccccc34)CC2)c2ccccc2n1 | – | – | – | 2.1 | – | –
COc1ccc(NC(=O)NCCCN2CCCC2=O)cc1 | – | – | – | – | – | –
CC(NC(=O)NC1CCCCC1)C(c1cccs1)N1CCOCC1 (centres undefined) | – | – | – | – | – | –
COc1cc(C2C(C(=O)N3CCOCC3)=C(C)NC3=C2C(=O)CCC3)ccc1OC(C)=O (centres undefined) | · | – | – | 3.7 | – | –
COc1ccc2c(c1)c(C(O)CN1CCC3(CC1)OCCO3)c(C)n2C (centres undefined) | – | – | – | – | – | –
COCCn1c(-c2ccco2)nc2nc3ccccc3nc21 | · | – | – | 3 | – | –
COc1ccc(C(=O)N2CCN(Cc3ccccc3C)CC2)cc1OC | – | – | – | – | – | –
COc1cc2c(cc1OC)-c1cc(OCCN3CCOCC3)nc(=O)n1CC2 | · | – | – | 3.9 | – | –
CC1CCCCN1CCNC(=O)c1cc2c(-c3ccccc3F)nn(C)c2s1 (centres undefined) | · | – | – | 2.1 | – | –
Cc1sc2ncnc(NCC(c3ccco3)N(C)C)c2c1C (centres undefined) | – | 30 | – | – | 56 | –
COc1cccc(CNC(=O)C2CCCN(c3nn4c(=O)cc(C)nc4s3)C2)c1 (centres undefined) | – | 27.0 | – | – | – | –
COc1ccc(CCNc2oc(COc3ccccc3F)nc2C#N)cc1OC | – | – | – | – | – | –
CCOC(=O)c1ccc(Nc2cc(C)nc(N3CCOCC3)n2)cc1 | – | – | – | 3 | – | –
CCCCCn1c(-c2ccco2)nc2nc3ccccc3nc21 | · | – | – | 3.9 | – | –
O=C(OC(C(=O)NCC1CCCO1)c1ccccc1F)c1ccco1 (centres undefined) | – | – | – | – | – | –
COc1nc(C#N)nc(N(C)C)n1 | – | – | – | – | – | –
CCOC(=O)N1CCN(c2ncnc3c2[nH]c2ccc(OC)cc23)CC1 | · | – | – | 2.5 | – | –
Fc1ccc(CN2CCSCC2)cc1Br | – | – | – | – | – | –
O=C(CN1c2cccc3cccc(c23)S1(=O)=O)N1CCOCC1 | +[fluoresces] | – | – | 2.77 | – | –
CCn1c(CC(C)C)n[nH]c1=S | – | – | – | – | 44 | –
N=c1c(C(=O)NCc2ccc3c(c2)OCO3)cc2c(=O)n3ccccc3nc2n1Cc1cccnc1 | – | – | – | – | – | –
COC(=O)CSCc1nc2ccccc2[nH]c1=O | – | – | – | – | – | –
COC(=O)c1ccc(-c2sc3nc(N4CCOCC4)c4c(c3c2N)CCCC4)o1 | · | – | – | 2.5 | – | –
SMILES | DPM-DC inhibit | Spn PMK inh | A340 absorber | Autofluor 339 | MK inhibit | NADH coupling
CCOC(=O)Cn1c(C)c(Br)c(=O)c2cccc(C)c21 | – | – | – | – | – | –
C=CCn1c(-c2ccc(OC)cc2)nc2ccccc21 | – | – | – | – | – | –
COc1cc2c(cc1OC)-c1cc(NC3CC3)nc(=O)n1CC2 | – | – | – | – | – | –
CC1=C(C(=O)Nc2cccnc2)C(c2ccc(C(C)C)cc2)n2ncnc2N1 (centres undefined) | – | – | – | – | – | –
CN1CCN(C(=O)c2cnn3c(C(F)(F)F)cc(-c4ccc5c(c4)OCO5)nc23)CC1 | – | – | – | – | – | –
N=c1c(C(=O)NCc2ccco2)cc2c(=O)n3ccccc3nc2n1Cc1ccccc1 | – | – | – | 2.4 | – | –
O=C(CN1C(=O)C2C3C=CC(C3)C2C1=O)Nc1ccc2nccnc2c1 (centres undefined) | · | – | – | 2.1 | – | –
O=C(C1CCN(c2ccc(N3CCOCC3)nn2)CC1)N1CCc2ccccc2C1 | · | – | – | 4.7 | – | –
